Assay outcomes (PubChem)
This excerpt belongs to a sample that is enriched for hits.
S aureus helic: S. aureus DNA helicase inhibition; purified S. aureus helicase, fluorescence unwinding assay; inhibition, % (test concentration not listed); 120,000 compounds, 0.05% hits; AID 485395; in the data active = inhibition above about 25%, passing the limit was not always enough;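 also: 0% = mean of negative control wells and 100% = mean of positive control wells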
Sa growth 42C: blocks Staphylococcus aureus growth; S. aureus RN4220 growth, OD600, 20 h, 42 °C; stronger effect = lower value; relative growth, % (no concentration beside the values); 170,000 compounds, 0.53% hits; AID 720641;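 active = relative growth at most 50% at the other temperature and 20+ points below 30 °C, or under 10% at both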
* = called active by the depositor; i = inactive; x = no result given; ! = repeats disagree.

SMILES | S aureus helic | Sa growth 42C
CC(C)C(=O)/C(C#N)=N/Nc1ccc(F)cc1 | -13.0 | 8.0*
O=S(=O)(c1cc(O)cc(S(=O)(=O)C(F)(F)F)c1)C(F)(F)F | 8.0 | -0.3*
Cc1nccn1CC(=O)N1c2ccccc2Sc2ccccc21 | 6.0 | -0.3*
CCOc1cc(/C=N/n2c(C)csc2=NC(C)C)ccc1O | -3.0 | 70.2
CCOCC(=O)Nc1c(C(=O)Nc2ccc(OCC)cc2)oc2ccccc12 | 13.0 | 102.7
Cc1ccc(NC(=O)c2cnn(-c3ccc(C)c(C)c3)c2C2CCN(C(=O)OC(C)(C)C)CC2)c(C)c1 | x | 94.9
c1ccc(COc2cccc(-c3nnc4ccc5ccccc5n34)c2)cc1 | -4.0 | 23.6
O=c1[nH]c2ccc(S(=O)(=O)NCc3ccco3)cc2[nH]1 | 21.0 | 95.0
O=C(Nc1ccc(Oc2ccc(NC(=O)c3cnccn3)cc2)cc1)c1cnccn1 | -5.0 | 96.3
CN1CCC(N(C)Cc2cc(C(C)(C)C)c(O)c(C(C)(C)C)c2)CC1 | 7.0 | 103.7
CCC(c1nnc(SCC(=O)NCCc2ccc(Cl)cc2Cl)o1)N(C)C (stereo unspecified) | 44.0* | 87.8
C[C@H](NC(=O)c1cccc(C(F)(F)F)c1)c1nc2ccccc2[nH]1 | 11.0 | 85.8
Cc1ccc(C(=O)c2ccc(N3CCOCC3)c(F)c2)cc1 | 9.0 | 101.4
CN(C)c1ccc(/C=C/C=C/c2cc[n+](C)cc2)cc1 | 17.0 | 16.5
CC(N=c1ccccn1C(=O)Nc1ccc(Cl)c(Cl)c1)c1ccco1 (stereo unspecified) | 14.0 | -0.8*
CCC(CO)NC(=O)c1cn(-c2ccccc2)nc1-c1ccc(Cl)cc1 (stereo unspecified) | -15.0 | 119.8
CN1CCN(NC(=O)Cc2cccs2)CC1 | 13.0 | 97.3
O=C(NC1CCCC1)c1ccc2c(c1)sc1nc(-c3ccccc3)cn12 | -4.0 | 99.3
CCOC(=O)c1ccc(Nc2nc3nonc3nc2NCc2ccco2)cc1 | 20.0 | 49.8
CCC[C@@H]1C[C@@H](C(=O)N[C@@H](C2O[C@H](SC)[C@H](O)[C@@H](O)[C@H]2O)[C@H](C)Cl)N(C)C1 (stereo partly specified) | x | -1.1*
CS(=O)c1sc(Br)c2c1C(=O)CC(C)(C)C2 (stereo unspecified) | x | 93.9
O=C(CCn1ccnc1)OCc1ccccc1 | 17.0 | 106.1
CO[C@@]12[C@@H]3NC3CN1C1=C(C(=O)C(N)=C(C)C1=O)[C@@H]2COC(N)=O (stereo partly specified) | x | 0.2*
CCOC(=O)C(C#N)c1c(F)c(F)c(Br)c(F)c1F (stereo unspecified) | -4.0 | -1.0*
Cc1cc2ncc(-c3ccccc3)nc2cc1C | -16.0 | 104.4
SMILES | S aureus helic | Sa growth 42C
N#C/C(=N/Nc1ccc2c(c1)OCO2)C(=O)N1CCCC1 | -31.0 | 95.1
O=C1OC2(O)c3ccccc3C(=O)N2c2ccccc21 (stereo unspecified) | -21.0 | 86.8
CCCn1cnc2cc(NCc3ccc(Cl)cc3Cl)ccc21 | 3.0 | 0.5*
O=c1cc(O)sc2ccccc12 | 0.0 | 56.7
CCS(=O)(=O)c1ncc(Cl)c(C(=O)NCc2ccccc2)n1 | x | 66.0
O=C(Cc1cccs1)Nc1c[nH]c(=O)[nH]c1=O | 4.0 | 98.8
CCOCc1nnc(NC(=O)C2CC(=O)N(C(C)(C)C)C2)s1 (stereo unspecified) | -2.0 | 93.9
Cc1ccc(C(=O)OC2=C(c3ccccc3)C(=O)c3ccccc3C2=O)cc1 | 9.0 | 77.7
CCCn1cnc2cc(NCc3ccccc3O)ccc21 | 0.0 | 98.2
Cc1cc2ccccn2c1C(=O)Nc1ccccc1 | -4.0 | 86.7
Cc1ccc(-n2nc(C)cc2C)nn1 | 21.0 | 98.8
CC[C@@]1(O)C[C@H](O[C@H]2C[C@H](N(C)C)[C@H](O[C@H]3C[C@H](O)[C@H](O[C@H]4CCC(=O)[C@H](C)O4)[C@H](C)O3)[C@H](C)O2)c2c(cc3c(c2O)C(=O)c2c(O)cccc2C3=O)[C@H]1C(=O)OC | x | 75.7
COc1ccc(C(c2ccc3cccnc3c2O)N2CCCC2)cc1 (stereo unspecified) | -20.0 | 95.7
Cc1ccc(CNc2ccc3c(c2)ncn3C2CCCCC2)cc1 | -7.0 | -0.5*
CCOC(=O)c1ccc(Nc2nc3nonc3nc2Nc2cccc(C)c2C)cc1 | x | -1.0*
CCOC(=O)c1c(-c2ccccc2)oc2ccc(OC)cc12 | -13.0 | x
Cc1ccc2oc(=O)c3cc(C(=O)NCCCN4CCN(C)CC4)sc3c2c1 | -6.0 | 106.7
Cc1ccc(CNC(=O)CSc2nc3cnn(C)c3c(=O)n2Cc2ccccc2)cc1 | 9.0 | 96.5
O=C(/C=C/C=C/c1ccccc1)c1ccncc1 | 0.0 | 1.0*
CCCCS(=O)c1sc2nc(-c3cccs3)cc(-c3ccccc3)c2c1N (stereo unspecified) | 8.0 | 12.5*
Cc1cccc(OCC(=O)N(Cc2ccco2)Cc2ccco2)c1 | -38.0 | 87.3
Cc1cccc(Cc2cnc(N3C(=N)SC(C)C3=O)s2)c1 (stereo unspecified) | 0.0 | 2.8*
CCS(=O)(=O)c1ncc(Cl)c(C(=O)N2CCN(c3cccc(Cl)c3)CC2)n1 | x | 7.0*
CN(CC1CCCO1)S(=O)(=O)c1ccc(C(=O)Nc2sccc2C(N)=O)cc1 (stereo unspecified) | 11.0 | 101.4
O=C(c1cccc(Cl)c1)N1CCC(c2nc3c(nnn3Cc3ccc(F)cc3F)c(=O)[nH]2)CC1 | x | 0.2*
SMILES | S aureus helic | Sa growth 42C
Cc1nc2ccccc2nc1CSc1nnc(C2COc3ccccc3O2)n1C (stereo unspecified) | -11.0 | 100.3
Clc1ccc(-c2nnn3c2nc(Cl)c2ccccc23)cc1 | 5.0 | 113.7
CCc1ccc(Nc2c3c(nc4ccccc24)CCCC3)cc1 | 7.0 | 78.8
CCSC(SCC)=C(C#N)C(=O)Nc1ccccc1 | 6.0 | 105.3
Cc1cccc(Cn2nnc3c(=O)[nH]c(C4CCN(C(=O)c5ccc(F)cc5)CC4)nc32)c1 | x | 2.7*
CCc1ccc2[nH]c3nc(C)cc(C)c3c(=O)c2c1 | 21.0 | 105.1
Cc1ccc(O)c(C(=O)CC(=O)c2cccs2)c1 | -8.0 | 6.4*
COc1ccc(-c2noc(CN(C)C(=O)Cc3ccc(OC)c(OC)c3)n2)cc1 | -15.0 | 69.7
CCC(C)S(=O)(=O)c1oc(-c2ccc(F)cc2)nc1S(=O)(=O)c1ccc(F)cc1 (stereo unspecified) | x | 14.8*
Cc1nn(C)cc1CN1CCN(C(=S)NCCc2ccccc2)CC1 | 12.0 | 103.3
CC(=O)N1CCN(c2ccc(OC[C@H]3CO[C@](Cn4ccnc4)(c4ccc(Cl)cc4Cl)O3)cc2)CC1 | x | 1.2*!
COc1ccc(Br)cc1S(=O)(=O)n1ccnc1 | -8.0 | x
CC(=O)Nc1ccc(S(=O)(=O)N2CCC(C)CC2)cc1 | 4.0 | 123.3
Cc1ccc(Cl)cc1N1CCN(Cn2sc3ccccc3c2=O)CC1 | 2.0 | -0.4*
CN(C)[C@@H]1C(=O)C(C(=O)NCN2CCCC2)=C(O)[C@@]2(O)C(=O)C3=C(O)c4c(O)cccc4[C@@](C)(O)C3CC12 (stereo partly specified) | x | 85.9
CCOc1ccc(CN(C)C(=O)c2cc(S(=O)(=O)N3CCOCC3)ccc2C)cc1 | 5.0 | 113.5
Cc1cccc(CS(=O)(=O)c2ncc(Cl)c(C(=O)NCc3ccccc3)n2)c1 | x | 1.6*
Cc1cc(N=NC(=O)c2ccccc2)ccc1O | 22.0 | 0.6*
COC(=O)c1ccc(C)c(NC(=O)c2ccc(C3SCC(=O)N3Cc3ccccc3)cc2)c1 (stereo unspecified) | 16.0 | 88.5
c1ccc2cc3c(Nc4ccc(N5CCOCC5)cc4)ccnc3cc2c1 | 18.0 | 98.9
O=C(OCCSc1cnc2ccccc2n1)c1cc(Cl)cc(Cl)c1 | x | 100.8
O=c1c2c(-c3cccs3)csc2[nH]c(=S)n1-c1ccccc1 | 3.0 | 108.4
CCC(c1nnc(SCC(=O)NCC(C)C)o1)N(C)C (stereo unspecified) | -6.0 | 98.3
Cc1cc(C)c(Cn2c3ccccc3c3cnn(CC(=O)NCc4ccco4)c(=O)c32)c(C)c1 | -4.0 | 81.3
O=C(CSc1ccccc1Cl)N1CCCC1 | -20.0 | 99.0
FC(F)(F)c1nnc2n1Nc1nc3ccccc3nc1S2 | -129.0 | 51.1
CCc1ccc(-n2c(=O)oc3ccc(Cl)cc3c2=O)cc1 | 7.0 | 45.8
